Test results: PubChem BioAssay (NCATS)
Results filed as inconclusive are left out. Where a call stands in place of a potency, no number is given. The source made the active and inactive calls. Unless noted, calls follow the shape of the dose curve; as a rule, active = well fitted curve in the direction sought with a large enough effect in the repeat runs; inconclusive = weak or mixed curves; inactive = no such curve, though single readings can be large; an effect the other way counts as inactive or inconclusive.

Target: Nuclear receptor ROR-gamma (Homo sapiens) (UniProt P51449)
Sequence (P51449 whole entry, looked up): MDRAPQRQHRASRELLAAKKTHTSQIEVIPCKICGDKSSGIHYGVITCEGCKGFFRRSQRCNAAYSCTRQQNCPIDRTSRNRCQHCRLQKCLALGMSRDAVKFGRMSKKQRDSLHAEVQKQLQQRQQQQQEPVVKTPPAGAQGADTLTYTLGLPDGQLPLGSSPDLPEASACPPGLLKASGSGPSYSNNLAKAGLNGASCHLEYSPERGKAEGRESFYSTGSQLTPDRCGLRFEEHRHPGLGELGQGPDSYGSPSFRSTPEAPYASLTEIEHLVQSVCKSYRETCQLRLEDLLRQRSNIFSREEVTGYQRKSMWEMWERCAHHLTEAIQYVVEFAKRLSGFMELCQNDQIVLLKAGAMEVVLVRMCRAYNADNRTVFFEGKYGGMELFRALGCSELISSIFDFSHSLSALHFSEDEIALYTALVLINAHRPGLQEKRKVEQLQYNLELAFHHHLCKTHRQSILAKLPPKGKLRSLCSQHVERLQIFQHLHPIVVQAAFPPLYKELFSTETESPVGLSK
Test: qHTS assay for small molecule antagonists of the retinoid-related orphan receptor gamma (ROR-gamma) signaling pathway (AID 651802; active = well fitted curve in the direction sought with a large enough effect; an effect the other way counts as inactive or inconclusive; also: nearly all actives have a fitted effect of over 60% in size; also: potency is read from the fitted curve at half-maximal effect)
Conditions: ROR-gamma antagonist cell reporter assay; series mostly up to 92.2 µM
Outline: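 Doxycycline-induced reporter activity in engineered CHO cells (TET-inducible ROR, RORE-LUC) was measured by luminescence after 16hr compound exposure at 37C.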

Structure (SMILES)	Potency
C/C=C/c1ccc(O)c(OC)c1	inactive
CCOc1ccc(NC(C)=O)cc1	inactive
OC[C@H]1O[C@@H]2O[C@H]3[C@H](O)[C@@H](O)[C@@H](O[C@H]4[C@H](O)[C@@H](O)[C@@H](O[C@H]5[C@H](O)[C@@H](O)[C@@H](O[C@H]6[C@H](O)[C@@H](O)[C@@H](O[C@H]7[C@H](O)[C@@H](O)[C@@H](O[C@H]8[C@H](O)[C@@H](O)[C@@H](O[C@H]1[C@H](O)[C@H]2O)O[C@@H]8CO)O[C@@H]7CO)O[C@@H]6CO)O[C@@H]5CO)O[C@@H]4CO)O[C@@H]3CO	inactive
O=C(O)c1ccc(S(=O)(=O)N(Cl)Cl)cc1	inactive
COc1ccc(C(=O)c2ccccc2)c(O)c1	inactive
Oc1c(Cl)cc(Cl)c(Cl)c1Cc1c(O)c(Cl)cc(Cl)c1Cl	1.06 µM (active)
COc1ccc(C(Cl)=C(c2ccc(OC)cc2)c2ccc(OC)cc2)cc1	18.8 µM (active)
CCOc1ccccc1C(N)=O	inactive
CCCN(CCC)S(=O)(=O)c1ccc(C(=O)O)cc1	inactive

Tested on: not listed separately
Test: qHTS for compounds that reverse cellular toxicity of Amyloid beta (A-beta) peptide in yeast: LOPAC Validation Assay (AID 720559; active = well fitted curve in the direction sought with a large enough effect; an effect the other way counts as inactive or inconclusive)
Conditions: yeast expressing A-beta; series mostly up to 46.1 µM
Outline: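 Yeast expressing toxic A-beta grown with pinned compounds at 30 C for 48 hr. Growth measured as absorbance at 600 nm; data normalized to DMSO and to an equimolar FeCl3/clioquinol mixture as positive control.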

Structure (SMILES)	outcome
CC(C)(C)NC[C@H](O)COc1nsnc1N1CCOCC1	inactive
CN=C(N)NCCC[C@H](N)C(=O)O	inactive
NC(N)=NCc1cccc(I)c1	inactive
CCOC(=O)[C@H](CCc1ccccc1)N[C@@H](C)C(=O)N1[C@H](C(=O)O)C[C@H]2CCCC[C@@H]21	inactive

Tested on: not listed separately
Test: qHTS for Activators of Parkin Expression: LOPAC Validation Assay (NLuc Reporter) (AID 720572; active = well fitted curve in the direction sought with a large enough effect; an effect the other way counts as inactive or inconclusive)
Conditions: Parkin promoter NanoLuc reporter cells, luminescence, percent of positive control, DMSO as zero; series mostly up to 46.1 µM
Outline: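 Compound effects on Parkin promoter activity were measured as NanoLuc luminescence after 24 h at 37 C. The neuronal reporter line also carried FLuc, which was read first. LOPAC compounds were tested at 7 concentrations, with normalization to DMSO (0%) and positive control (100%).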

Structure (SMILES)	outcome
CC(C)(C)NC[C@H](O)COc1nsnc1N1CCOCC1	inactive
CN=C(N)NCCC[C@H](N)C(=O)O	inactive
NC(N)=NCc1cccc(I)c1	inactive
CCOC(=O)[C@H](CCc1ccccc1)N[C@@H](C)C(=O)N1[C@H](C(=O)O)C[C@H]2CCCC[C@@H]21	inactive

Tested on: not listed separately
Test: qHTS for Activators of Parkin Expression: LOPAC Validation Assay (FLuc Reporter) (AID 720573; active = well fitted curve in the direction sought with a large enough effect; an effect the other way counts as inactive or inconclusive)
Conditions: Cell line, PRKN promoter firefly luciferase reporter, vehicle wells = 0, positive control = 100%; series mostly up to 46.1 µM
Outline: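 Neuronal cell line stably expressing FLuc/NLuc coincidence reporter under the Parkin promoter, 1,500 cells/well, dosed 24 h after seeding in 7-point series for 24 h at 37 C. FLuc luminescence read; normalized to DMSO and positive control (100%).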

Structure (SMILES)	outcome
CC(C)(C)NC[C@H](O)COc1nsnc1N1CCOCC1	inactive
CN=C(N)NCCC[C@H](N)C(=O)O	inactive
NC(N)=NCc1cccc(I)c1	inactive
CCOC(=O)[C@H](CCc1ccccc1)N[C@@H](C)C(=O)N1[C@H](C(=O)O)C[C@H]2CCCC[C@@H]21	inactive

Tested on: not listed separately
Test: qHTS assay for small molecule agonists of the antioxidant response element (ARE) signaling pathway measured by Nrf2-dependant transcriptional activity (AID 720636);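 also: HepG2 cells with an ARE-driven luciferase reporter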
Conditions: ARE-luc HepG2, Nrf2 luciferase reporter, 16 h; series mostly up to 92.4 µM
Outline: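 Reporter gene assay, HepG2 ARE-luc: 16 hr compound, 37 C, 5% CO2; read-out luciferase luminescence.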

Structure (SMILES)	outcome
CCCCOC(=O)CC(CC(=O)OCCCC)(OC(C)=O)C(=O)OCCCC	inactive
CCCCCCCC/C=C\CCCCCCCCN	inactive
CCCCCCCCOc1ccc(C(=O)c2ccccc2)c(O)c1	inactive
C/C=C/c1ccc(O)c(OC)c1	inactive
CC(C)(C)CC(C)(C)c1ccc(O)c(-n2nc3ccccc3n2)c1	inactive
CCCCCCCCCCCCCCCC(=O)O	inactive
CCOc1ccc(NC(C)=O)cc1	inactive
COc1cc([C@H]2Oc3cc([C@H]4Oc5cc(O)cc(O)c5C(=O)[C@@H]4O)ccc3O[C@@H]2CO)ccc1O	inactive
OC[C@H]1O[C@@H]2O[C@H]3[C@H](O)[C@@H](O)[C@@H](O[C@H]4[C@H](O)[C@@H](O)[C@@H](O[C@H]5[C@H](O)[C@@H](O)[C@@H](O[C@H]6[C@H](O)[C@@H](O)[C@@H](O[C@H]7[C@H](O)[C@@H](O)[C@@H](O[C@H]8[C@H](O)[C@@H](O)[C@@H](O[C@H]1[C@H](O)[C@H]2O)O[C@@H]8CO)O[C@@H]7CO)O[C@@H]6CO)O[C@@H]5CO)O[C@@H]4CO)O[C@@H]3CO	inactive
CC1(C)OC[C@@H]2O[C@@]3(C(=O)O)OC(C)(C)O[C@H]3[C@@H]2O1	inactive
CCCCCCCCCCCCCC(=O)OC(C)C	inactive
C#C[C@]1(O)CC[C@H]2[C@@H]3CCC4=Cc5oncc5C[C@]4(C)[C@H]3CC[C@@]21C	inactive
O=C(O)c1ccc(S(=O)(=O)N(Cl)Cl)cc1	inactive
C=C[C@H]1CN2CC[C@H]1C[C@@H]2[C@@H](O)c1ccnc2ccc(OC)cc12	inactive
CCCCCCCCCCCCCCCCO	inactive
NC(=O)c1ccccc1O	inactive
Oc1c(Cl)cc(Cl)c(Cl)c1Cc1c(O)c(Cl)cc(Cl)c1Cl	inactive
CCCCC(CC)COC(=O)c1ccc(N(C)C)cc1 (stereo not given)	inactive
COc1ccc(C(Cl)=C(c2ccc(OC)cc2)c2ccc(OC)cc2)cc1	inactive
CCOc1ccccc1C(N)=O	inactive
CCCN(CCC)S(=O)(=O)c1ccc(C(=O)O)cc1	inactive
NCCNc1cccc2ccccc12	inactive

Tested on: not listed separately
Test: qHTS assay for small molecule antagonists of the retinoid-related orphan receptor gamma (ROR-gamma) signaling pathway - cell viability counter screen (AID 720652);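 also: CHO reporter cells with doxycycline-induced ROR-gamma expression; compound exposure lasted 16 hr before ATP read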
Conditions: RORgamma reporter cell line viability counter screen; series mostly up to 92.2 µM
Outline: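 ATP-based viability readout in the ROR-gamma reporter CHO cells after 16 hr compound exposure under doxycycline induction.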

Structure (SMILES)	outcome
C/C=C/c1ccc(O)c(OC)c1	inactive
CCOc1ccc(NC(C)=O)cc1	inactive
COc1cc([C@H]2Oc3cc([C@H]4Oc5cc(O)cc(O)c5C(=O)[C@@H]4O)ccc3O[C@@H]2CO)ccc1O	inactive
Oc1ccc(Cl)cc1Cc1cc(Cl)ccc1O	inactive
OC[C@H]1O[C@@H]2O[C@H]3[C@H](O)[C@@H](O)[C@@H](O[C@H]4[C@H](O)[C@@H](O)[C@@H](O[C@H]5[C@H](O)[C@@H](O)[C@@H](O[C@H]6[C@H](O)[C@@H](O)[C@@H](O[C@H]7[C@H](O)[C@@H](O)[C@@H](O[C@H]8[C@H](O)[C@@H](O)[C@@H](O[C@H]1[C@H](O)[C@H]2O)O[C@@H]8CO)O[C@@H]7CO)O[C@@H]6CO)O[C@@H]5CO)O[C@@H]4CO)O[C@@H]3CO	inactive
O=C(O)c1ccc(S(=O)(=O)N(Cl)Cl)cc1	inactive
C=C[C@H]1CN2CC[C@H]1C[C@@H]2[C@@H](O)c1ccnc2ccc(OC)cc12	inactive
NC(=O)c1ccccc1O	inactive
COc1ccc(C(=O)c2ccccc2)c(O)c1	inactive
CCCCC(CC)COC(=O)c1ccc(N(C)C)cc1 (stereo not given)	inactive
CCOc1ccccc1C(N)=O	inactive
CCCN(CCC)S(=O)(=O)c1ccc(C(=O)O)cc1	inactive
